The record followed here is PubChem BioAssay (NCATS).

Molecules are shown by their SMILES. Results filed as inconclusive are left out. Activity calls are given as the source filed them. Unless noted, calls come from the whole dose curve; as a rule, active = well fitted curve in the direction sought with a large enough effect; inconclusive = small, poorly fitted or top-dose-only effect, or another doubt; inactive = no such curve, though single readings can be large; an effect the other way counts as inactive or inconclusive.

Experiment [1] is described as follows: qHTS for Inhibitors of the Functional Ribonucleoprotein Complex (vRNP) of Lymphocytic Choriomeningitis Arenaviruses (LCMV): Viability assay - alamar blue signal for LCMV Primary Screen (AID 1347085; calls by dose curve; tested in HEK293 reporter line; note: nearly all actives have a fitted effect of over 80% in size; note: potency is the fitted concentration of half-maximal effect). (In general: In qHTS, concentration-response curves come from the screen itself.)
Experiment [2] has as its target Nucleoprotein (Lymphocytic choriomeningitis virus (strain Armstrong)) (UniProt P09992). Put plainly: qHTS for Inhibitors of the Functional Ribonucleoprotein Complex (vRNP) of Lymphocytic Choriomeningitis Arenaviruses (LCMV): LCMV Primary Screen - GLuc reporter signal (AID 1347086; calls by dose curve; note: nearly all actives have a fitted effect of over 70% in size; note: potency is the fitted concentration of half-maximal effect).
Experiment [3] in a line: qHTS of pediatric cancer cell lines to identify multiple opportunities for drug repurposing: Primary screen for TC32 cells (AID 1347089). Note: nearly all actives have a fitted effect of over 60% in size. In a few lines: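 Luminescent CellTiter-Glo read-out of metabolically active TC32 cells after 48 h compound exposure. Primary: MIPE 11-point, 0.78 nM–46 µM; NPC 8-point, 0.59 nM–46 µM. Confirmatory: 11-point dilutions.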
Experiment [4] is described as follows: qHTS of pediatric cancer cell lines to identify multiple opportunities for drug repurposing: Primary screen for DAOY cells (AID 1347090). Note: nearly all actives have a fitted effect of over 55% in size. Note: potency is the fitted concentration of half-maximal effect. In short, it runs like this:
(§1)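 Eight- or eleven-point concentration series, 48 h treatment at 37 degrees C in growth media; readout CellTiter-Glo luminescence. Potency and efficacy were taken from the concentration-response curves.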

Experiment [5] in a line: qHTS of pediatric cancer cell lines to identify multiple opportunities for drug repurposing: Primary screen for SJ-GBM2 cells (AID 1347091). Note: potency is the fitted concentration of half-maximal effect. In short, it runs like this:
as §1

Experiment [6] in a line: qHTS of pediatric cancer cell lines to identify multiple opportunities for drug repurposing: Primary screen for A673 cells (AID 1347092). Note: potency is the fitted concentration of half-maximal effect; nearly all actives have a fitted effect of over 45% in size. In short, it runs like this:
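A673 cells (500-1,000 cells/well in growth media) were pre-incubated 5 h at 37 degrees C, then exposed to compounds for 48 h. Viability was read as CellTiter-Glo luminescence; concentration-response curves came directly from the primary screen.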

The nature of experiment [7]: qHTS of pediatric cancer cell lines to identify multiple opportunities for drug repurposing: Primary screen for BT-37 cells (AID 1347094). Note: series mostly up to about 57 µM. In short, it runs like this:
(§2)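 Primary screen of approved and investigational compounds on cells in growth media at 37 degrees C, 5% CO2. MIPE set at 11-point and NPC set at 8-point dilutions; viability scored by ATP-based luminescence at 48 hours.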

A short description of experiment [8]: qHTS of pediatric cancer cell lines to identify multiple opportunities for drug repurposing: Primary screen for U-2 OS cells (AID 1347096). Note: nearly all actives have a fitted effect of over 50% in size. In a few lines:
(§3)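 Cells (500-1,000/well) in growth media were settled 5 h at 37 degrees C, then given compounds for 48 h. Viability was read as CellTiter-Glo luminescence. Primary runs used MIPE at 11 points (0.78 nM-46 µM) and NPC at 8 points (0.59 nM-46 µM); follow-ups used 11 points.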

Experiment [9] is described as follows: qHTS of pediatric cancer cell lines to identify multiple opportunities for drug repurposing: Primary screen for Saos-2 cells (AID 1347097). Note: nearly all actives have a fitted effect of over 40% in size. Note: potency is the fitted concentration of half-maximal effect. In short, it runs like this: as §2
Experiment [10] in a line: qHTS of pediatric cancer cell lines to identify multiple opportunities for drug repurposing: Primary screen for BT-12 cells (AID 1347101). Note: nearly all actives have a fitted effect of over 25% in size. In short, it runs like this: (§4)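 Cells (500-1,000/well) rested 5 h, then received compounds for 48 h; metabolically active cells were measured by CellTiter-Glo luminescence. Final concentrations spanned up to 46 µM (MIPE, 11-point) or 0.59 nM-46 µM (NPC, 8-point) in primary screens, 11-point in follow-ups.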

Experiment [11] in a line: qHTS of pediatric cancer cell lines to identify multiple opportunities for drug repurposing: Primary screen for Rh18 cells (AID 1347102). Note: nearly all actives have a fitted effect of over 65% in size. In a few lines: as §3
Experiment [12] in a line: qHTS of pediatric cancer cell lines to identify multiple opportunities for drug repurposing: Primary screen for MG 63 (6-TG R) cells (AID 1347105). Note: nearly all actives have a fitted effect of over 50% in size. In a few lines:
as §2

Experiment [13] can be described thus: qHTS of pediatric cancer cell lines to identify multiple opportunities for drug repurposing: Primary screen for control Hh wild type fibroblast cells (AID 1347106).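 Note: series mostly up to about 46 µM; a drop in luminescence marks cytotoxicity and a rise apparent proliferation; nearly all actives have a fitted effect of over 55% in size.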 In a few lines:
as §3

Experiment [14] can be described thus: qHTS of pediatric cancer cell lines to identify multiple opportunities for drug repurposing: Primary screen for SK-N-MC cells (AID 1347093). Note: potency is the fitted concentration of half-maximal effect. In a few lines: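 Metabolically active cells were quantified by ATP-dependent luminescence (CellTiter-Glo, 15 min at room temperature) following 48 h treatment. Cells had been plated at 500-1,000 per well and settled for 5 h beforehand.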

The nature of experiment [15]: qHTS of pediatric cancer cell lines to identify multiple opportunities for drug repurposing: Primary screen for NB-EBc1 cells (AID 1347095). Note: potency is the fitted concentration of half-maximal effect. In short, it runs like this: as §2
A short description of experiment [16]: qHTS of pediatric cancer cell lines to identify multiple opportunities for drug repurposing: Primary screen for SK-N-SH cells (AID 1347098).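 Note: DMSO served as neutral control and bortezomib at 2.3 µM as positive control; nearly all actives have a fitted effect of over 65% in size.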 In a few lines: as §4
A short description of experiment [17]: qHTS of pediatric cancer cell lines to identify multiple opportunities for drug repurposing: Primary screen for LAN-5 cells (AID 1347100). Note: potency is the fitted concentration of half-maximal effect. In a few lines:
as §3

Experiment [18] can be described thus: qHTS of pediatric cancer cell lines to identify multiple opportunities for drug repurposing: Primary screen for RD cells (AID 1347104). Note: nearly all actives have a fitted effect of over 55% in size. Note: potency is the fitted concentration of half-maximal effect. In a few lines: as §2
Experiment [19] can be described thus: qHTS of pediatric cancer cell lines to identify multiple opportunities for drug repurposing: Primary screen for NB1643 cells (AID 1347099). Note: nearly all actives have a fitted effect of over 50% in size. Note: potency is the fitted concentration of half-maximal effect. In short, it runs like this: as §2
Experiment [20] is described as follows: qHTS of pediatric cancer cell lines to identify multiple opportunities for drug repurposing: Primary screen for OHS-50 cells (AID 1347103). Note: nearly all actives have a fitted effect of over 40% in size. Note: potency is the fitted concentration of half-maximal effect. In a few lines:
as §4

Nucleoprotein (Lymphocytic choriomeningitis virus (strain Armstrong)), sequence (P09992 whole entry, looked up): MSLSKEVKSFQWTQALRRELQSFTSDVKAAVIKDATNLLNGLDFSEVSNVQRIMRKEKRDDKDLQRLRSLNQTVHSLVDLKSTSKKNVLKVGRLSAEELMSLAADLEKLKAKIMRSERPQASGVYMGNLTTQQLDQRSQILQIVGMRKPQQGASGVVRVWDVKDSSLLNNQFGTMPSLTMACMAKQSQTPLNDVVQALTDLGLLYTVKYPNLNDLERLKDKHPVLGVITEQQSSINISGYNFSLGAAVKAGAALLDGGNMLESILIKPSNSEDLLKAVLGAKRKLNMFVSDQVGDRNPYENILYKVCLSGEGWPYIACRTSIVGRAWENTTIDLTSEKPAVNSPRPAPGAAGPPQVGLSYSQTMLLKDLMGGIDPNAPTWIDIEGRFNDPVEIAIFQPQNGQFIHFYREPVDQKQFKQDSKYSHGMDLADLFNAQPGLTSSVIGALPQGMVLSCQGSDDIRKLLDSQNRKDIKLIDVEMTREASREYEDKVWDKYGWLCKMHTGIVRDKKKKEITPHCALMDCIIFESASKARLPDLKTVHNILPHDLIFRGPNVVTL

`CCOC(=O)Nc1ccc(NCc2ccc(F)cc2)cc1N`: the Potency is 1.37 µM (active) in experiment [1], 1.53 µM (active) in experiment [2] and 18.7 µM (active) in experiment [6]. Also, the Potency entry in [3], in experiment [4], in experiment [5], in experiment [7], in [8] and in [9] was “inactive” each time. In addition, the Potency result in [10], in experiment [11], in [12] and in experiment [13] was “inactive” in each case.

As for `O=C(Oc1ccc([N+](=O)[O-])cc1)N1CCC(C(O)(c2ccc3c(c2)OCO3)c2ccc3c(c2)OCO3)CC1`, the figures for the Potency in [1] and in experiment [14] were 3.06 µM (active) and 16.6 µM (active), respectively. Further, the Potency entry in experiment [2], in experiment [3], in [4], in experiment [5], in experiment [15] and in experiment [8] was “inactive” throughout. In addition, the Potency entry in experiment [9], in experiment [16], in [17], in experiment [10], in experiment [18] and in experiment [12] was “inactive” throughout. Further, the Potency result in experiment [13] is “inactive”.

`O=c1[nH]c2ccccc2n1C1CCN(Cc2ccc(-c3[nH]c4cc5ncnc5cc4nc3-c3ccccc3)cc2)CC1`: the Potency entry in experiment [1], in experiment [2], in [3], in experiment [4], in experiment [16] and in experiment [13] was “inactive” in each case. The Potency is 3.32 µM (active) in experiment [5]; 0.833 µM (active) in experiment [14]; 20.9 µM (active) in [15]; 16.6 µM (active) in experiment [9]; 20.9 µM (active) in experiment [19]; 14.8 µM (active) in [17]. Besides, the Potency in experiment [20] is 1.72 µM (active).

With `O=C(O)CNC(=O)c1c(O)c2ccccc2n(Cc2ccccc2)c1=O`, the Potency result in experiment [1], in experiment [2], in [3], in experiment [4], in experiment [5] and in experiment [7] was “inactive” in each case. The Potency entry in experiment [8], in experiment [9], in experiment [16], in [19], in [17] and in experiment [11] was “inactive” in each case. Moreover, the Potency entry in [18], in experiment [12] and in [13] was “inactive” in each case.

Take `O=C(O)COc1ccccc1`: the Potency result in experiment [1], in [2], in experiment [3], in experiment [4], in [5] and in experiment [14] was “inactive” throughout. Further, the Potency result in experiment [7], in [15], in experiment [8], in experiment [9], in experiment [16] and in [19] was “inactive” in each case. Further, the Potency result in experiment [17], in experiment [10], in [11], in experiment [20], in [18] and in [12] was “inactive” each time. Besides, the Potency entry in experiment [13] was “inactive”.

On to `COc1ccc(C(=O)c2c(C)n(CCN3CCOCC3)c3cc(I)ccc23)cc1`, for which the Potency entry in [1], in experiment [2], in experiment [3] and in [13] was “inactive” throughout. Besides, the Potency in experiment [4] is 18.7 µM (active); in experiment [5] it was 18.7 µM (active); in experiment [14], 1.48 µM (active); in [9], 18.7 µM (active); in [19], 14.8 µM (active); in experiment [20], 19.3 µM (active). For the same compound, the Potency in [18] is 18.7 µM (active).

On to `CC[C@@H](C(N)=O)N1CCCC1=O`, for which the Potency result in experiment [1], in experiment [2], in experiment [3], in [4], in experiment [5] and in [7] was “inactive” in each case. For the same compound, the Potency entry in [15], in experiment [8], in experiment [9], in experiment [17], in [10] and in [11] was “inactive” throughout. Besides, the Potency entry in experiment [12] and in experiment [13] was “inactive” in each case. In addition, the Potency in experiment [14] is 26.4 µM (active).
